Screening data deposited in PubChem by National Center for Advancing Translational Sciences (NCATS).
Shown are actives, neighbours in structure and some others; about 15% of the full set was active somewhere.
TDP1 cell noCPT: qHTS for Inhibitors of human tyrosyl-DNA phosphodiesterase 1 (TDP1): qHTS in cells in absence of CPT; DT40 Tdp1-/- hTDP1 cells, no CPT, ATP luminescence, 48 h; Potency, µM (highest dose often 46.2 µM), for the others: top-dose activity change, negative = growth inhibition, actives largely listed as inhibitors; 420,000 tested, 15% active; note: nearly all actives have a fitted effect of over 55% in size
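Seeded 400 DT40-hTDP1 cells/well (vehicle DMSO, no 20 nM CPT); pinned compounds; ≥48 hr at 37 °C; CellTiter-Glo luminescence as viability measure.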
ELG1 DNA repair: blocks ELG1-dependent DNA repair in HEK293T cells. HEK293T ELG1-luciferase reporter, luminescence, 16 h; DNA damage induced by 5-fluorouridine. Potency, µM (highest dose often 46.1 µM), for the others: at the top dose activity change, negative = inhibition, usual class: inhibitors. 330,000 tested, 2.3% active. AID 504467; note: nearly all actives have a fitted effect of over 55% in size
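In this reporter screen, reduction of luminescence relative to DMSO vehicle indicated activity. Compounds and 5-fluorouridine were added together to 2,000 cells per well, incubated for 16 hr at 37 °C, then developed with ONE-Glo.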
12-LOX inh: blocks human arachidonate 12S-lipoxygenase; P18054; purified 12hLO, xylenol orange hydroperoxide absorbance; Potency, µM (titrated, usually from 108 µM), inactives show at the highest dose activity change, negative = inhibition, actives largely listed as inhibitors; 580,000 tested, 1.1% active; AID 1671190
Target sequence (P18054 whole entry, looked up): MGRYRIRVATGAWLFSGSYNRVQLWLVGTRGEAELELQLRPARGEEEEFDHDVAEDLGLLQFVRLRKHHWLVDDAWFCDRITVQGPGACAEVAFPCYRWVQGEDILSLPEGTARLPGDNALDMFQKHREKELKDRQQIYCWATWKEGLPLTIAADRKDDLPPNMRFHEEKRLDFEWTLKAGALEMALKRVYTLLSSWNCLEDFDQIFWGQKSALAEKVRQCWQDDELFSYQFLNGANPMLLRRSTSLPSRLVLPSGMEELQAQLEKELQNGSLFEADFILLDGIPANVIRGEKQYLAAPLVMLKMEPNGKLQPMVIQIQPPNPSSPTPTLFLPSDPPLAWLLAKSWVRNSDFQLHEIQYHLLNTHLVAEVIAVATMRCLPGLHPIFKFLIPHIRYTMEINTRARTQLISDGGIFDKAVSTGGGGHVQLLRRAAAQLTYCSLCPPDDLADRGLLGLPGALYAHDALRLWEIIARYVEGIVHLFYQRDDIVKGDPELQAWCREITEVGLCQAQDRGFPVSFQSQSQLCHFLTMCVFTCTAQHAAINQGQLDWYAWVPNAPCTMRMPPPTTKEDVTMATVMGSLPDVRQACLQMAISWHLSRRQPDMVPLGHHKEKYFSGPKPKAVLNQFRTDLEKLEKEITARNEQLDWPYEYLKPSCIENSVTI
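Purified human 12hLO at 150 nM in 25 mM Hepes, 0.01% Triton X-100, pH 7.0, preincubated 15 min at room temperature with compound. Reaction started with 40 uM arachidonic acid, 30 min at room temperature. Hydroperoxide measured by Fe-xylenol orange, 573/405 nm absorbance ratio.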
RORg inh: blocks mouse ROR gamma transcriptional activity; Potency, µM (highest dose often 53.6 µM), for the others: top-dose activity change, negative = inhibition, hits mostly inhibitors; P51450; AID 2551; 310,000 tested, 5.4% active; Drosophila S2 Gal4-RORgamma UAS-luciferase reporter, 20 h; note: nearly all actives have a fitted effect of over 60% in size
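Luminescence from a UAS-regulated Photinus luciferase reporter in stably transfected Drosophila Schneider cells is measured; decreased signal marks ROR gamma inhibition. Fusion expression is induced by 700 uM copper sulfate for 20 hr.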
VP16 counter: inhibits Gal4-VP16 luciferase reporter, ROR gamma counter-screen; Drosophila S2 Gal4-VP16 UAS-luciferase, luminescence, 20 h; Potency, µM (titrated, usually from 53.6 µM), for the others: at the highest dose activity, negative = inhibition, actives largely listed as inhibitors; 310,000 tested, 3.5% active;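 note: Gal4-VP16 expression switched on by copper sulfate through the metallothionein promoter; nearly all actives have a fitted effect of over 50% in size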
TDP1 cell CPT: growth inhibition of DT40 Tdp1-/-;hTDP1 cells with camptothecin (screen for TDP1 inhibitors) | chicken DT40 Tdp1-/-;hTDP1 cells + 20 nM CPT, ATP luminescence, 48 h | Potency, µM (top dose mostly 46.2 µM), inactives show at the highest dose activity change, negative = growth inhibition, hits mostly inhibitors | 420,000 tested, 12% active | AID 686979; note: nearly all actives have a fitted effect of over 55% in size
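Cell growth measured by CellTiter-Glo luminescence after a minimum 48 h, 37 C compound exposure with 20 nM CPT in Tdp1-knockout DT40 cells stably expressing hTDP1, seeded 400/well; qHTS titration format.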
An asterisk follows results filed as active; ? = inconclusive; · = not tested or not shown; [ ] = remark or other dose. Calls come from the whole dose curve; as a rule, active = well fitted curve in the direction sought with a large enough effect; inconclusive = small, poorly fitted or top-dose-only effect, or another doubt; inactive = no such curve, though single readings can be large; an effect the other way counts as inactive or inconclusive. % is set by controls: 0 for no effect and ±100 for the full control effect; potency is the fitted concentration of half-maximal effect.

SMILES | TDP1 cell noCPT | ELG1 DNA repair | 12-LOX inh | RORg inh | VP16 counter | TDP1 cell CPT
CC1=NN(C(=O)COc2ccccc2)C(O)(c2ccccc2)C1 (configuration not stated) | ? | 7% | -17% | 6.3µM* | 10µM* | 5.8µM*
COc1ccc(NC(C)c2ccccc2)cc1 (configuration not stated) | -1% | 18% | 5% | 26% | 2% | 2%
O=Cc1cccc(N2CCN(C(=O)c3ccncc3)CC2=O)c1 | · | · | 2%[6.33 µM] | · | · | ·
CCN1CCN(C(=O)c2ccc3c(c2)N(Cc2cccc(Cl)c2)C(=O)c2ccccc2S3(=O)=O)CC1 | ? | · | -24% | · | · | ?
CC(=O)OCC1(C)CN(c2ccccc2)N(C(C)=O)C1=O (configuration not stated) | 21µM* | -13% | -15% | 14% | -6% | ?
COc1ccc(C(=O)c2sc(Nc3ccccc3)c(C(N)=O)c2N)cc1 | · | · | 16µM* | · | · | ·
O=C1OCC2=C1C(c1ccc3c(c1)OCO3)CC(=O)N2c1ccc(F)cc1 (configuration not stated) | · | · | 42% | · | · | ·
CC(=O)N1CCCc2cc(S(=O)(=O)N3CCCC(C(=O)Nc4ccccc4C)C3)ccc21 (configuration not stated) | -10% | -1% | -26% | -3% | -1% | ?
COC(=O)[C@@]12C[C@@H](CC(=O)NCc3ccc(OC)c(OC)c3)C(=O)N(Cc3ccco3)C1=CCC(C)(C)C2 | ? | · | -3% | · | · | ?
COc1ccc(S(=O)(=O)N(C)C[C@H]2Oc3ccc(NC(=O)Nc4ccc5c(c4)OCO5)cc3C(=O)N([C@H](C)CO)C[C@@H]2C)cc1 | ? | -13% | -1% | · | · | 21µM*
O=C(/C=C/c1ccccc1)Nc1ccccc1C(=O)NCc1cccnc1 | · | · | 28% | · | · | ·
CC(C)Nc1nc(-c2ccc(S(=O)(=O)N3CCCCCC3)cc2)cs1 | · | · | -6% | · | · | ·
CCCOc1ccc(F)cc1-c1cc(C(=O)NCc2ccccc2OC)[nH]n1 | ? | · | 18% | · | · | ?
CC1=C(C(=O)N2CCCCC2)C(c2ccc(C)cc2)C2=C(CC(C)(C)CC2=O)N1 (configuration not stated) | · | · | 30% | · | · | ·
CN(CC(=O)Nc1ccccc1C(=O)NC1CC1)Cc1ccc(F)cc1 | · | · | 35% | · | · | ·
CCOC(=O)C1(CCOc2ccccc2)CCN(Cc2cccc(F)c2)CC1 | 5.8µM* | -13% | -20% | 42% | -10% | 16µM*
CCCOc1ccc(C(C)=O)cc1CSc1nc(O)cc(=O)[nH]1 | 9.2µM* | -14% | -16% | ? | 3% | 21µM*
CC(Sc1ccccc1Cl)C(=O)O (configuration not stated) | · | · | -33% | · | · | ·
COc1ccc(CNC(=O)COC(=O)C2(C)CC2(Cl)Cl)cc1 (configuration not stated) | 16% | 0% | -10% | · | · | -4%
COc1ccc(-c2coc3cc(OCC(=O)NCCC4=CCCCC4)ccc3c2=O)cc1OC | · | · | -23% | · | · | ·
COc1ccc(NC(=O)CN(C)C(=O)Cc2n[nH]c(=O)c3ccccc23)cc1 | -10% | ? | 6% | · | · | 9.2µM*
COc1cc2c(cc1O)CCC1C2CC[C@@]2(C)C1CC[C@@H]2O (some centres not stated) | 1.9µM* | · | ? | -22% | 2% | 2.4µM*
CCC(C(=O)NC(C)c1ccccc1)C(=O)NC(C)c1ccccc1 (configuration not stated) | -13% | 6% | -3% | -16% | 2% | 8%
COc1ccc(/C=C2\SC(=S)N(CCC(=O)NC3CCCC3)C2=O)cc1OC | 16µM* | 2% | -6% | 4% | 6% | ?
Cc1ccc2cc(CN(Cc3ccc4c(c3)OCO4)Cc3nnnn3Cc3ccco3)c(=O)[nH]c2c1C | 23µM* | ? | 13µM* | -37%[0.365 µM] | · | ?
SMILES | TDP1 cell noCPT | ELG1 DNA repair | 12-LOX inh | RORg inh | VP16 counter | TDP1 cell CPT
CC(C)C[C@@H]1CN=C(N)N1C[C@@H]1CCCN1C[C@H](C)N1C[C@@H](Cc2ccccc2)N(CCc2ccc(Cl)c(Cl)c2)C1=N | ? | -4% | · | · | · | 18µM*
CCCCC[C@H](O)/C=C\[C@@H]1[C@H](O)CC(=O)[C@@H]1CCCCCCC(=O)O | · | · | · | 14%[2.98 µM] | -9%[17 µM] | ·
O=C(N/N=C/c1ccc(Cl)s1)c1ccccc1[N+](=O)[O-] | ? | 6% | 414% | 6.3µM* | 7.1µM* | -14%
COc1ccc(C2CCCN2CC(O)COc2ccccc2C(C)C)cc1 (configuration not stated) | 13µM* | -2% | -12% | 1% | 3% | 23µM*
Cc1cccc(NC(=O)COc2ccc(-c3nn(C)c(=O)c4ccccc34)cc2)c1 | 16µM* | 15µM* | -28% | -6% | -3% | 12µM*
Cc1[nH]n(-c2ccccc2)c(=O)c1/C=C1\C=NN=C1c1ccccc1 | -3% | ? | 384% | 11µM* | ? | 19%
O=C(Nc1cc(Cl)cc(Cl)c1)c1ccc(F)c(S(=O)(=O)NCc2ccccc2Cl)c1 | 10µM* | · | -27% | · | · | -99%
Cc1cc(C)c(NC(=O)Cn2c(=O)n(Cc3ccc4c(c3)OCO4)c(=O)c3ccccc32)c(C)c1 | ? | · | -1% | · | · | -27%
Cn1nc(C(=O)N2CCOCC2)cc1C(=O)Nc1cc(Cl)cc(Cl)c1 | · | · | 9% | · | · | ·
CCc1ccc(C2(O)CC(C(F)(F)F)=NN2C(=O)Cc2ccc([N+](=O)[O-])cc2)cc1 (configuration not stated) | ? | 2% | 56% | ? | -5% | ?
CCOC(=O)N1CCC(n2c(SCC(=O)OCc3ccccc3)nc3ccsc3c2=O)CC1 | -22% | 23µM* | 9% | 42% | -5% | -24%
Cc1ccc(N(NC(=O)C(O)(c2ccccc2)c2ccccc2)C(=O)CCl)cc1 | 5.2µM* | 21µM* | -30% | 6.3µM* | 7.9µM* | 4.1µM*
COc1ccccc1C1CC(c2ccc(Br)cc2)=NN1C(=O)c1cccnc1 (configuration not stated) | 16µM* | ? | -12% | 4% | -19% | 16µM*
CC(=O)c1cccc(NC(=O)c2sc3nc4n(c(=O)c3c2C)CCCC4)c1 | -5% | 0% | -2% | -27% | 2% | ?
Cc1ccc(-n2ncc3c(N4CCN(c5ccc(F)cc5)CC4)ncnc32)cc1 | 11% | · | -27% | · | · | -2%
CN1CCN(c2ncc3c(n2)CCN(Cc2ccc(Br)s2)C3)CC1 | 15µM* | · | 4% | · | · | 23µM*
CCN(c1ccccc1)S(=O)(=O)c1ccc2c(c1)N(C(C)=O)CCO2 | -30% | 13% | -1% | -30% | -8% | 4%
Cc1cccc(-c2cccc(NC(=O)C3CCCN(C(=O)c4cccc(C)n4)C3)c2)c1 (configuration not stated) | · | · | 90% | · | · | ·
COc1cc(OC)c(N(C)C(=O)c2sc3nc4n(c(=O)c3c2C)CCCC4)cc1Cl | 16µM* | · | -4% | · | · | ?
COc1ccc2nc(SCC(=O)NC3CCCc4ccccc43)[nH]c2c1 (configuration not stated) | ? | -4% | -8% | 21% | -12% | ?
